The list is not random: actives were taken first. Their share in the collection is about 19%.
ELG1 DNA repair: inhibitors of ELG1-dependent DNA repair in HEK293T cells | HEK293T ELG1-luciferase reporter, luminescence, 16 h; DNA damage induced by 5-fluorouridine | Potency, µM (doses to about 46.1 µM), for inactives: at the top dose activity change, negative = inhibition, most hits filed as inhibitors | AID 504467 | 2.3% of 330,000 active; further: potency means the concentration at half of the fitted maximal effect; nearly all actives have a fitted effect of over 55% in size
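Luminescence from the luciferase reporter, measured 30 min after ONE-Glo reagent at room temperature, was the read-out. Beforehand, 2,000 cells per well were exposed for 16 hr at 37 °C to 5-fluorouridine together with compound or vehicle.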
TDP1 block: blocks human tyrosyl-DNA phosphodiesterase 1. Potency, µM (highest dose often 130 µM), without a hit: at the top dose activity change, negative = inhibition, actives largely listed as inhibitors. Q9NUW8. AID 485290. recombinant TDP1, AlphaScreen DNA substrate cleavage. 0.28% of 350,000 active; further: potency means the concentration at half of the fitted maximal effect; nearly all actives have a fitted effect of over 40% in size
Target sequence (Q9NUW8 whole entry, looked up): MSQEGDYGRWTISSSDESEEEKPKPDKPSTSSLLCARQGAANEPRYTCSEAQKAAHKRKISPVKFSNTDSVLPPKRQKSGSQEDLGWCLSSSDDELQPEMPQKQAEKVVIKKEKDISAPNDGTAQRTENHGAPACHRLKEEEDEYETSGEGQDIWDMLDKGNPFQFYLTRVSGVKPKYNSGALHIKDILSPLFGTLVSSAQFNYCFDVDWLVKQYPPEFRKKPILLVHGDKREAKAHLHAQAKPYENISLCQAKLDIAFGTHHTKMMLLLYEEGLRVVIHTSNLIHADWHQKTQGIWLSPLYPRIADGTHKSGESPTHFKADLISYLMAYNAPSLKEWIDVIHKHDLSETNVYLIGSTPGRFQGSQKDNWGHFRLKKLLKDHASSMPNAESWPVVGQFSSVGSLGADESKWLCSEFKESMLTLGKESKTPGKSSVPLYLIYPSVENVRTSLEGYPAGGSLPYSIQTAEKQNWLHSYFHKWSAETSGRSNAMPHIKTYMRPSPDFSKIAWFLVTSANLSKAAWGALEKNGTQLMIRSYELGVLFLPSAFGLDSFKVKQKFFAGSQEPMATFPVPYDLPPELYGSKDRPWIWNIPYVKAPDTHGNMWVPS
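Signal: AlphaScreen proximity between streptavidin donor and anti-FITC acceptor beads on intact substrate. Reaction: Tdp1 1 nM, substrate 15 nM final, 5 min RT after 15 min compound preincubation.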
TDP1 cell noCPT: qHTS for Inhibitors of human tyrosyl-DNA phosphodiesterase 1 (TDP1): qHTS in cells in absence of CPT | DT40 Tdp1-/- hTDP1 cells, no CPT, ATP luminescence, 48 h | Potency, µM (series often up to 46.2 µM), inactives show top-dose activity change, negative = growth inhibition, most hits filed as inhibitors | 15% of 420,000 active | AID 686978, 2013; further: potency means the concentration at half of the fitted maximal effect; nearly all actives have a fitted effect of over 55% in size
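Readout: luminescence from CellTiter-Glo after 30 min in the dark at RT. Cells: DT40 Tdp1-/- with stable hTDP1, 400/well. Exposure: compounds alone, ≥48 hr, 37 °C.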
Giardia killer: kills Giardia lamblia; Giardia lamblia trophozoite viability; activity change, % at 7.66 µM, hits read low; 0.15% of 340,000 active; in the data active means activity change below about -80%; inconclusive means between about -30% and that limit;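 further: parasites exposed to compound for two days anaerobically before the ATP read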
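Trophozoite viability was measured as ATP-dependent luminescence, read 15-30 min after reagent addition. Before that, parasites at 100 cells/well were exposed to compounds for 48 h, anaerobically, at 37 deg C.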
TDP1 cell CPT: DT40-hTDP1 cell growth loss with CPT | chicken DT40 Tdp1-/-;hTDP1 cells + 20 nM CPT, ATP luminescence, 48 h | Potency, µM (highest dose often 46.2 µM), for inactives: at the top dose activity change, negative = growth inhibition, usual class: inhibitors | AID 686979 | 12% of 420,000 active; further: potency means the concentration at half of the fitted maximal effect; nearly all actives have a fitted effect of over 55% in size
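Chicken DT40 Tdp1-/- cells complemented with human TDP1, 400 cells/well, exposed to compounds plus 20 nM camptothecin for at least 48 h at 37 C; viability read as ATP content by CellTiter-Glo luminescence.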
IL-1B inflam inh: blocks inflammasome-driven IL-1 beta release. 4.7% of 360,000 active. AID 743279. THP-1 LPS/ATP IL-1B secretion, AlphaLISA, 16 h; active compounds read low. activity change, % at 57.5 µM; in the data active means activity change below about -50%; inconclusive means mostly about -30% to -49%
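THP-1 cells pretreated 1 hr with compounds (up to 57.5 uM final), then stimulated with LPS (250 ng/mL final) plus ATP (1.25 mM final); secreted IL-1B measured by AlphaLISA after 16 hr, decreased signal indicating inhibition.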
* = called active by the depositor; [ ] = dose if it differs, or a comment. Unless noted, the call rests on the fitted dose curve; in most records, active means well fitted curve in the direction sought with a large enough effect; inconclusive means small, poorly fitted or top-dose-only effect, or another doubt; inactive means no such curve, though single readings can be large; an effect the other way counts as inactive or inconclusive. On the % scale 0 is the no-effect control and ±100 the full control effect.

For CCCCCCn1c(=O)n2n(c1=O)[C@@H]1CN(S(=O)(=O)c3ccc(C)cc3)C[C@]1(O)[C@@H](OC(=O)NCC1CCCCC1)C2 the results were TDP1 cell noCPT 16µM*, TDP1 cell CPT inconclusive and IL-1B inflam inh inconclusive.
`ClC(=Nc1cccc2ccccc12)N(c1ccccc1)c1ccccc1` gave TDP1 cell noCPT 11µM* and TDP1 cell CPT 18µM*.
O=[N+]([O-])c1ccc(NNS(=O)(=O)c2cc(Cl)ccc2Cl)nc1 was read as ELG1 DNA repair 7%, TDP1 block 5%, TDP1 cell noCPT inconclusive, Giardia killer 21, TDP1 cell CPT 21µM* and IL-1B inflam inh -5.
For O=C(Oc1ccc(Cl)c2cccnc12)c1cccc([N+](=O)[O-])c1 the results were ELG1 DNA repair inconclusive, TDP1 block 8%, TDP1 cell noCPT 0.92µM*, Giardia killer 6, TDP1 cell CPT 1.3µM* and IL-1B inflam inh -18.
`COC(=O)c1cc(NC(=O)c2cc3c(-c4ccccc4F)nn(C)c3s2)cc(C(=O)OC)c1` gave TDP1 block 1%, TDP1 cell noCPT inconclusive and TDP1 cell CPT 3.3µM*.
Cc1nc(NCc2ccccn2)c2ccccc2n1 was read as ELG1 DNA repair inconclusive, TDP1 block 1%, TDP1 cell noCPT 10µM*, Giardia killer 2, TDP1 cell CPT 13µM* and IL-1B inflam inh -9.
Screening C=C[C@H]1[C@H](OC2OC(CO)C(O)C(O)C2O)OC=C(C(=O)OC)[C@H]1C[C@H]1CC(=O)C[C@H](CC(=O)CCc2ccc(O)cc2)O1 (some centres undefined) returned TDP1 cell noCPT -7%, Giardia killer 0, TDP1 cell CPT 9% and IL-1B inflam inh 1.
`C/C(=C\c1ccc2c(c1)OCO2)C(=O)c1c(C)cc(C)[nH]c1=O` gave ELG1 DNA repair 4%, TDP1 block 5%, TDP1 cell noCPT inconclusive, Giardia killer 10, TDP1 cell CPT -21% and IL-1B inflam inh -23.
For COc1cc(-c2nc3nc(C)cc(C)n3c2Nc2ccc(Cl)cc2)ccc1O the results were TDP1 block 3%, TDP1 cell noCPT inconclusive and TDP1 cell CPT inconclusive.
For CCCCOc1ccc(C(=O)N2CCC(C)CC2)cc1 the results were ELG1 DNA repair 29%, TDP1 block 7%, TDP1 cell noCPT -22%, Giardia killer -4, TDP1 cell CPT -21% and IL-1B inflam inh inconclusive.
For O=C(NCCc1nc2ccccc2[nH]1)/C(=C/c1ccco1)NC(=O)c1ccc(Br)cc1 the results were ELG1 DNA repair -16%, TDP1 block 6%, TDP1 cell noCPT inconclusive, Giardia killer -19, TDP1 cell CPT 23µM* and IL-1B inflam inh 0.
For CC1(C)CC(=O)C(C(=O)C2CCN(S(=O)(=O)c3ccccc3)CC2)C(=O)C1 the results were ELG1 DNA repair -2%, TDP1 block 5%, TDP1 cell noCPT 6%, Giardia killer 1, TDP1 cell CPT 8% and IL-1B inflam inh 1.
`CCN(CC)S(=O)(=O)c1ccc(NC(=O)Cn2ncc3c([nH]c4ccccc43)c2=O)cc1` gave TDP1 block 2%, TDP1 cell noCPT inconclusive and TDP1 cell CPT inconclusive.
Screening CC(C)CNC(=O)C(=O)NNC(=O)c1ccco1 returned ELG1 DNA repair -6%, TDP1 block 2%, TDP1 cell noCPT 8%, Giardia killer 4, TDP1 cell CPT 22% and IL-1B inflam inh -8.
O=C(COc1ccc(F)cc1)Nc1ccc(C(=O)OCc2cc(=O)n3nc(C4CC4)sc3n2)cc1 was read as TDP1 block -4%, TDP1 cell noCPT -23% and TDP1 cell CPT inconclusive.
Cc1cc(C2(c3ccc(O)c(C)c3)OC(=O)c3ccccc32)ccc1O was read as ELG1 DNA repair 0%, TDP1 cell noCPT inconclusive, Giardia killer 27, TDP1 cell CPT -30% and IL-1B inflam inh 0.
Cc1cccc(N2CCN(C(=O)c3cc4c(=O)n(C)c5ccccc5c4n3C)CC2)c1C was read as ELG1 DNA repair -1%, TDP1 block 1%, TDP1 cell noCPT 16µM*, Giardia killer -26, TDP1 cell CPT inconclusive and IL-1B inflam inh 23.
C[n+]1ccc(C(c2c[nH]c3ccccc23)c2cc[n+](C)c3ccccc23)c2ccccc21 was read as TDP1 cell noCPT 0.56µM* and TDP1 cell CPT 0.56µM*.
`COc1ccccc1CNS(=O)(=O)c1ccc2c(c1)CCCN2C(C)=O` gave ELG1 DNA repair 5%, TDP1 block 0%, TDP1 cell noCPT -25%, Giardia killer -1, TDP1 cell CPT -2% and IL-1B inflam inh 43.
Screening Clc1cccc(-c2nnc3sc(-c4ccc5c(c4)OCO5)nn23)c1 returned ELG1 DNA repair 6% and TDP1 block 0%.
For O=C(NCCc1ccccn1)c1cc(-c2ccc(Cl)c(Cl)c2Cl)nc2ccccc12 the results were ELG1 DNA repair inconclusive, TDP1 block 0%, TDP1 cell noCPT 18µM*, Giardia killer inconclusive, TDP1 cell CPT inconclusive and IL-1B inflam inh 0.
`O=C(O)CN1C(=O)/C(=C/c2ccc(SCc3ccccc3)o2)SC1=S` gave ELG1 DNA repair 11%, TDP1 cell noCPT inconclusive, Giardia killer -20, TDP1 cell CPT inconclusive and IL-1B inflam inh 31.
`O=C(Cn1ncc(Cl)c(Cl)c1=O)N1CCOCC1` gave ELG1 DNA repair inconclusive, TDP1 block 0%, TDP1 cell noCPT 13µM*, Giardia killer -16, TDP1 cell CPT inconclusive and IL-1B inflam inh -99*.
Screening CCN1C(=O)[C@@H]2[C@@H](c3ccc(-c4ccc5c(c4)OCO5)cc3)N3CCCC[C@@]3(C(=O)OC)[C@@H]2C1=O returned ELG1 DNA repair inconclusive, TDP1 block 7%, TDP1 cell noCPT 21µM*, Giardia killer 2, TDP1 cell CPT 15µM* and IL-1B inflam inh -3.
For Cc1cnccc1CN(C)Cc1cn(C)nc1-c1cccc(Cl)c1 the results were ELG1 DNA repair 12%, TDP1 block 5%, TDP1 cell noCPT inconclusive, Giardia killer 0, TDP1 cell CPT inconclusive and IL-1B inflam inh 0.
`COc1ccc(CNC(=O)CCCCCn2c(=O)[nH]c3ccccc3c2=O)cc1` gave TDP1 block 7%, TDP1 cell noCPT -3% and TDP1 cell CPT -18%.

Screening data: PubChem, National Center for Advancing Translational Sciences (NCATS)
